# Bioassay records (PubChem)
# The sample as a whole holds a higher share of hits than the screen did.
# Methyltransferases: Primary Screen for Target Class Profiling of Small Molecule Inhibitors of Methyltransferases. AID 1745853, 2022. 3.9% of 25,000 active. calls only at 40 µM. purified enzyme, MTase-Glo SAH luminescence; stronger effect = lower value; call rule not given here
#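 Each enzyme was reacted with SAM and its substrate, with compounds tested once at 40 uM; SAH formed was read by MTase-Glo luminescence.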
# * marks the source's active call; other numbers are inactive results; i = inactive; + = active, no number; ! = not confirmed by another sample. On the % scale 0 is the no-effect control and ±100 the full control effect.
SMILES,Methyltransferases
CC(C)NC(=O)c1ccc2c(=O)n(C(C)C)c3nn(Cc4ccc(Cl)cc4)c(=O)n3c2c1,i
CCOc1ccc(N2C(=O)c3c(C(=O)OC)ncn3CC2(C)C(=O)NCCCOC(C)C)cc1 (configuration not stated),i
CCC(=O)N1CCOc2c(cc(-c3ccc(OC)c(OC)c3)cc2OC[C@H]2CCCN(C)C2)C1,+!
O=C(Cn1ccc2cc(S(=O)(=O)N3CCCC3)ccc21)NC1CCCc2ccccc21 (configuration not stated),i
CSc1cccc(N2C(=O)c3ccc(-c4ccco4)n3CC2(C)C(=O)NC2CCCC2)c1 (configuration not stated),i
CCn1c(=O)n(CC)c2cc(S(=O)(=O)N3CCN(c4ccccc4OC)CC3)ccc21,i
CN(Cc1cccs1)c1ncnc2ccc(-c3ccc4c(c3)OCO4)cc12,+
CCOc1ccc(CN2C(=O)c3cc(-c4ccc(OC)cc4)nn3CC2(C)C(=O)NCc2ccccc2)cc1 (configuration not stated),i
COC(=O)c1ncn2c1C(=O)N(c1ccc(C(C)C)cc1)C(C)(C(=O)NC1CCCCC1)C2 (configuration not stated),i
COc1ccc2cc3n(c2c1)CC(C)(C(=O)NC1CCCCC1)N(Cc1ccccc1OC)C3=O (configuration not stated),i
Cn1c(=O)n(C)c2cc(S(=O)(=O)Nc3ccc(N4CCN(S(C)(=O)=O)CC4)cc3)ccc21,i
NCc1ccc(Nc2ncc(F)c(Nc3ccccc3)n2)cc1,i
CCCCNC(=O)C1CCc2sc(C(=O)N3CCCCC3)cc2C1 (configuration not stated),i
O=C(Nc1cc(-c2ccncc2)nn1-c1ccccc1)c1ccc(Cl)cc1,i
CC1CCC(NC(=O)C2(C)Cn3c(cc4occc43)C(=O)N2Cc2ccccc2F)CC1 (configuration not stated),i
CCOC(=O)c1cc2n(n1)CC(C)(C(=O)NC1CCCCCC1)N(c1ccc(C)c(C)c1)C2=O (configuration not stated),i
CCCN1C(=O)c2c(C(=O)NCc3cccc(C)c3)ncn2CC1(C)C(=O)NC1CCCC1 (configuration not stated),i
CCCn1c(=O)c2ccc(C(=O)NC(C)C)cc2n2c(SCC(=O)Nc3ccccc3F)nnc12,i
Cc1cc(C)cc(N2C(=O)c3cc4occc4n3CC2(C)C(=O)NC2CCCC(C)C2C)c1 (configuration not stated),i
Clc1ccc(Cn2c(Cc3ccccc3)nc3ccccc32)cc1,+
Cc1c[nH]c2ncnc(N3CCC(CN)(C(=O)Nc4cccc(OC(=O)N(C)C)c4)CC3)c12,+
CCn1c2ccccc2c2cc(Nc3ccnc(NCCCN4CCOCC4)n3)ccc21,+
COc1ccc(C(=O)N(CCC(C)C)Cc2nc(C)c(C)n2Cc2ccccc2C)c(OC)c1,+
Clc1cccc(-c2nnn3c2nc(NCc2ccc4c(c2)OCO4)c2ccccc23)c1,i
C=C1CCC2C(C)(C(=O)O)CCCC2(C)C1CCC(C)CC(=O)O (configuration not stated),i
SMILES,Methyltransferases
CCCC[C@@]1(C2CCCC2)Cc2cc(OCC(=O)O)c(Cl)c(Cl)c2C1=O,+
Cc1ccc(N2C(=O)c3cc4sccc4n3CC2(C)C(=O)NC2CCC(C)CC2)cc1C (configuration not stated),i
CC(CNc1nc2c(S(=O)(=O)c3ccccc3)nnn2c2ccccc12)c1ccccc1 (configuration not stated),i
CC1(C(=O)NC2CCCCC2)Cn2c(cc3occc32)C(=O)N1Cc1cccc(F)c1 (configuration not stated),i
COc1ccc(-c2n[nH]n3c2nc(=O)c2ccc(C(=O)NCc4ccc(OC)cc4OC)cc23)cc1,i
COc1ccc(NC(=O)c2ccc3c(c2)N(C(=O)c2ccc(OC)cc2)CC3)cc1,i
O=C1Nc2ccccc2C(O)(c2ccccc2)C1O (configuration not stated),i
CC1(C)C[C@H]2C=C(C=O)[C@]3(C(=O)O)C[C@]3(C)[C@H]2C1,i
O=C1c2cc3occc3n2CC(C(=O)NC2CCCCCCC2)(c2ccccc2)N1Cc1cccc(F)c1 (configuration not stated),i
CC(C)C1c2cccn2CCN1C(=O)Nc1cccc(C(F)(F)F)c1 (configuration not stated),i
CN1C(=O)c2cc(NC(=O)CCC(=O)N3CCOCC3)ccc2N2CCN=C12,i
COc1ccc(OC)c2c1cc1n2CC(C)(C(=O)NC2CCCCCC2)N(Cc2cccnc2)C1=O (configuration not stated),i
CC1(O)CCC2C(C3C1CCC3(C)O)C2(C)C (configuration not stated),i
